About 83,000 compounds went through this panel and 20% of them were active in at least one assay; those are over-represented in the sample as a whole.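 Activity criterion: percent growth below 10, measured after cells in 96-well plates were exposed to a single compound concentration for 48 hours.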 Unmarked numbers belong to inactive results. Calls of active or inactive are those of the source.

The assay relates to OVCAR-5 ovarian. Kind of assay: NCI-60 one-dose screen, 48 h (100 = growth as untreated, 0 = no growth, -100 = all killed). To be noted: 10 µM unless noted. As for the experimental part: Growth inhibition of the OVCAR-5 human tumor cell line is measured as a screen for anti-cancer activity. Cells are grown in 96 well plates and exposed to the test compound for 48 hours. Compounds are tested at a single concentration, which is 10^-5 M for most compounds. The reported endpoint is percent growth (GI% or GIPRCNT), where numbers from 0 - 100% represent growth inhibition, and numbers from -100% - 0 represent cell death. For example, a value of 40 represents 60% growth inhibition. A value of 0 means no net growth occurred over the course of the experiment. A value of -40 indicates 40% of cells at the beginning of the experiment died by the end of the experiment. A value of -100 means all cells are dead at the end of the experiment.
NCI-60 Human Tumor Cell Lines Screen was performed using the standard one-dose NCI protocol, which is described in more detail at https://dtp.cancer.gov/discovery_development/nci-60/default.htm.
Compounds with GIPRCNT values below 10 were considered active. Activity score was based on GIPRCNT using the following formula: […]
Score is 0 for GIPRCNT values of 100 or above, 50 for GIPRCNT values of 0, and 100 for GIPRCNT values of -100.
With `CN(C)CCCCC(C(=O)CBr)(c1ccccc1)c1ccccc1`, the growth is 45.2%.
The result for `COc1ccc2[nH]c(-c3ccc(Cl)cc3)cc(=O)c2c1` reads 97.7%; that for `Cn1cc(-c2nc(-c3cn(C)c4ncccc34)cs2)c2ccccc21`, 73%; that for `CCc1nnc(NC(=O)c2ccoc2COc2ccccc2)s1`, 84.7%.
Turning to `COc1cccc(-c2nn(-c3ccccc3)cc2-c2ccnc(NCCCNS(=O)(=O)c3ccc(C(F)(F)F)cc3)c2)c1`, the growth was 50.1%.
With `CC(=O)c1c(C)[nH]c(-c2nc3ccc(N4CCN(C)CC4)cc3[nH]2)c1-c1ccc(OCC2CCOCC2)cc1`, the growth was 43.8%.
For `CCCCN1CCCCn2c1nc1c2c(=O)n(C)c(=O)n1C`, the growth was 117%.
In the case of `Cn1c(=O)c2c(nc(N3CCCC3)n2C)n(C)c1=O` it was 99.1%; in that of `Cn1cc(-c2csc(-c3cn(CCNC(=O)OC(C)(C)C)c4ccccc34)n2)c2cccnc21`, 115%.
In the case of `Brc1cnc2[nH]cc(-c3nnc(-c4ccccc4)o3)c2c1` it was 96.5%; in that of `COc1cnc2c(c1)C(=O)c1c-2n(CCCNCCN2CCOCC2)c(=O)c2cc([N+](=O)[O-])ccc12`, 15.3%.
In the case of `COc1ccccc1CNc1nc(N)nc2[nH]c3ccc(O)cc3c12` it was 76.4%.
As to `O=C1C=Cc2ncccc2C1=O`, the growth was 106%.
`Cc1ccc(-c2nc3ccc(Cl)cc3c(=O)n2N2C(=O)CSC2c2ccccc2Cl)cc1` (stereo not given): the growth is 82.7%.
The result for `O=C1C(=O)c2ccccc2C(O)=C1CCCc1ccc(C2CCCCC2)cc1` reads 61.7%; that for `C[C@]12CC[C@@H]3c4ccc(O)cc4CC[C@H]3[C@@H]1C[C@H](O)[C@@H]2O`, 85.5%; that for `O=S(=O)(NCCNc1cc(-c2cn(-c3ccccc3)nc2-c2cccc(O)c2)ccn1)c1ccc(Cl)cc1`, 63.4%.
In the case of `CC1(C)C(=O)/C(=C\c2cccnc2)C[C@]2(C)[C@H]3CC[C@@H]4[C@@H](C(=O)/C=C/c5ccncc5)CC[C@@]4(C)[C@]3(C)CC[C@@H]12`, the growth was 18.1%.
For the compound `Fc1ccc(NCc2nnc(-c3ccc(Cl)cc3)o2)cc1`, the growth was 86.9%.
The result for `CCCCC[C@H]1C/C=C2/C(=O)C(Cl)=C[C@@H]2C/C=C\CCCC(=O)O[C@@H](CCCCC)C/C=C2/C(=O)C(Cl)=C[C@@H]2C/C=C\CCCC(=O)O1` reads -44.4% (active); that for `O=S(=O)(NCCNc1cc(-c2cn(-c3ccccc3)nc2-c2cccc(O)c2)ccn1)c1ccc(F)cc1`, 62.9%; that for `Nc1nc(Br)nc2c1ncn2C1CC(O)C(CO)O1` (stereo not given), 76.3%.
The result for `C=C(C)[C@@H]1CC[C@]2(/C=N/Nc3ccncc3)CC[C@]3(C)[C@H](CC[C@@H]4[C@@]5(C)CCCNC(C)(C)[C@@H]5CC[C@]43C)[C@@H]12` reads 105%; that for `O=S(=O)(NCCNc1cc(-c2cn(-c3ccccc3)nc2-c2cccc(O)c2)ccn1)c1ccccc1`, 92.1%.
The result for `COc1cccc(-c2nn(-c3ccccc3)cc2-c2ccnc(NCCNS(=O)(=O)c3ccc(Cl)cc3)c2)c1` reads 56.2%; that for `COc1cccc(-c2nn(-c3ccccc3)cc2-c2ccnc(NCCCO)c2)c1`, 92%.
Take `CN(C)c1ccc(N)c2ccccc12`: the growth is 75.4%.
The result for `O=[N+]([O-])c1ccc(N/N=C(\C(=N/Nc2ccc([N+](=O)[O-])cc2[N+](=O)[O-])c2ccccc2)c2ccccc2)c([N+](=O)[O-])c1` reads 98.4%; that for `NCCn1cc(-c2nc(-c3c[nH]c4ncccc34)cs2)c2cc(Br)ccc21`, 89.4%; that for `CC1c2ccccc2N(S(=O)(=O)c2ccccc2)C1C` (stereo not given), 108%.
The result for `COC(=O)c1cc(=O)nc(N/N=C/c2ccc(C)cc2)s1` reads 101%; that for `COc1cc(/C=C2\C(=O)N(CC(O)COc3cc(O)c4c(=O)cc(-c5ccccc5)oc4c3)c3ccccc32)cc(OC)c1O` (stereo not given), 113%; that for `O=c1c(CNc2ccc(S(=O)(=O)Nc3nccs3)cc2)coc2ccccc12`, 92.8%.
In the case of `Cc1ccc(C)c2c1CCC2C(C)C` (stereo not given), the growth is 98.3%.
Turning to `COc1ccc2c(c1)c(-c1nc(-c3cn(C)c4ncccc34)cs1)cn2CCN`, the growth was 78.1%.
The result for `CCN1CCN(C(=O)[C@@]2(C)CC[C@]3(C)CC[C@]4(C)C(=CC(=O)[C@@H]5[C@@]6(C)CC[C@H](OCCC#N)C(C)(C)[C@@H]6CC[C@]54C)[C@@H]3C2)CC1` reads 92.3%; that for `COC(=O)CNc1nc(N(C)O)nc(N(C)O)n1`, 87.7%.
In the case of `N=c1ccc2nc3c(cc(N)c4ccccc43)oc-2c1` it was -100% (active); in that of `COC(=O)[C@]12CC[C@@H](C)[C@H](C)[C@@H]1C1=CC(=O)[C@@H]3[C@@]4(C)C[C@@H](OC(C)=O)[C@H](OC(C)=O)[C@@](C)(COC(C)=O)[C@@H]4C(=O)C[C@@]3(C)[C@]1(C)CC2`, 84.4%.
In the case of `O=C(c1ccccc1)C(CN1CCOCC1)c1ccccc1` (stereo not given) it was 116%.
